40 sequences from the supplement of paper PMC6555819 can be followed below.

This assay has as its system VDR:RXRa (NR concentration 270 nM, RXRa partner concentration 90 nM). The experiment in a line: PBM binding z-score (relative to random genomic background probes); higher = stronger binding; sequences stand for … in GC…GCGATTGACAGCGTAGAATGAAGG
As for the experimental part:
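Protein-binding microarray (Agilent 4x180K custom design, double-stranded 60-nt probes: 5' GC cap, 34-nt variable region, 24-nt constant primer region; full probe sequence given). Purified or IVT nuclear receptor:RXRα heterodimers (3:1 NR:RXRα, mostly 270:90 nM) or homodimers were incubated for 1 h in PBS with 2% milk and no ligand, then detected with Alexa488 antibodies. Fluorescence from o1-orientation probes (~5 replicates averaged) was converted to z-scores against 500 random hg19 background probes. Variable regions are seed direct-repeat (DR0–DR5) sites, all their single-nucleotide variants and half-site ablations.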
Consider GCTGCTAGGTCAGGTAGGTCAGCTAACGGGTACG, for which the PBM binding z-score was 3.35.
Next, CGAACTAGGGCAAGGACAGTGAATCTCCGCACGC: -0.473.
Next, TCTTGTAGATCAGCAGGTTTAGAAAGCTGGCCAA: 0.532; TCTATTAGTTGATTAGGGCAACAGAAACAGCGGA: 0.574; ACAGACACGTGAGTGAAGGTAACTCAGCTGGACG: -0.481.
Next, CGTCCAAGGTCAAGGTCAGTGCAAGAGACTCGAA: 5.5; AGAATGAGGTTGCCAAAGATCAGGGAAACGCTTG: 0.143.
In turn, ATCTCTAGATAAAGATAGTTCAGTGAATGCAAAT returned a PBM binding z-score of 0.517.
With CTACCATGGTGAACAAGGTCGTTGATTACTATTC the figure was 3.04; with CCTCGGAGGACAGAAGGTCCGAGCTGTCCGCTTT, -0.656.
For ATCTCTAGGTACAGATAGTTCAGTGAATGCAAAT, the PBM binding z-score was 1.18.
For ACAGACAGGGGATGAAGGTAACTCAGGCTATCAT, the PBM binding z-score was determined as 0.0836.
With GCATATAGGTAATACAAGGTGAAAGTGCGATTGT the figure was 0.469; with TGTTAAAGTTCAAAGGTAACGTAAGTATCCACAC, 4.87; with GCTGCTAGGTCAACTGATGGTCAGCTACAGCTCG, 1.51.
With CGTCAAAGTTCAACTAAGGTACCGTAAAGCACGC, the PBM binding z-score was 4.4.
With TCTGCTAGATCAGTTGGTCAGCTAACGAGCTGCC the figure was -0.706; with ATATGTAGGTTACATCAGGGTCATTCAGGCTATG, 5.14; with ATATGTAGGTTTAGGGTCATTCAGGTTGGTTCGC, 5.54.
Next, CTGGAAAGGTCGTGCTCAGGTGAGTATACCAAAC: 3.1; TAGCCTAGGTCAGATCGAGCCAGTATACGCTATA: 0.0723.
Regarding ATCTCTAGGTAAACATAGTTCAGTGAATGCAAAT, the PBM binding z-score was determined as 1.34.
Next, CGAACGAGGGCATGAGTAGATAGCAAATGCCGAT: 0.5.
Regarding AGAATGAGGTTAAGATCAGGGTAACAGAATACAT, the PBM binding z-score is 2.
Next, CCGAGTAGGTTGTGGGGCATTCAGGCAACGGTGA: -0.367; CGAACTAGGTCAGAACAGGACAGTAAAGGATGAT: 0.971.
With TCTTGTAGATCAGAGGTTAAGAAAGCCGAAGCCT the figure was 0.673; with GTACCAAGGTGAATAGGTGGTTGATGAGTAGGCG, -0.165; with TCTAGTAGATCAAGCAGGTTAAGAAAGCCTGAGT, 0.576.
ACTAGCAGTCCAAGGGTCACTCAAGATTAGTCCG yielded a PBM binding z-score of 2.86.
With GGAACGAGGGCTAGTTGATAGCAGAGTTTGATGG the figure was -0.607; with TAGCCTAGGTCATGGGCCAGAATACCACGCGAAC, 1.91; with TCGAGTAGGTTACCAAAGGGGCATTCAGCTTTCT, 0.89.
Regarding ACTCGGAGGACAAAGGTCAGACCTACGCCAGTGA, the PBM binding z-score amounted to 3.52.
Next, ATCTCTAGGTAACCAAGTTCAGCGAATGCCGAAC: 4.31; TATACAGGGTCAAAGGCAAGAGTACGAATGTCGA: 4.61.
Next, TCATATAGTTAAACAGGTGAAAGTCCGTAAGTTA: 1.21; CCTACTGGGCCATTCAGAGGTCATTCATCATATG: 4.26.
Next, TCTTGTAGATCAAGCAGGTTAACAAAGCCTGAGT: 0.729; AGAATGAGGTTACCAAGGATCAGGGAAACGCTTG: 2.03.
